# Experimental data from PubChem BioAssay.
# “And” between values parts separate entries of the source, which are not always exact repeats. Equal entries are not always repeated. The source made the active and inactive calls.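 How the source made its calls, unless noted: active means thallium flux through the channel raised or lowered by more than 3 SD from vehicle-only wells, actives on both sides; inactive means the rest.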
# Tests used:
# [1] = biological target: 6-phosphogluconate dehydrogenase, decarboxylating (Homo sapiens) (UniProt P52209); experiment: inhibition of human phosphogluconate dehydrogenase – biochemical, recombinant enzyme, NADPH absorbance, primary screen (AID 1159550;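 active means at least 20% inhibition of 6-phosphogluconate dehydrogenase activity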); conditions: recombinant 6PGD, NADPH absorbance 341 nm; at 10 µM; stronger effect = higher value
# [2] = EMT-state selective cytotoxicity in co-culture – imaging, PC-3E GFP, TEM4-18 mCherry, primary screen (AID 1345086;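 active means compounds killing one labelled cell type while sparing the other, by normalised counts and ratio limits, not self-fluorescent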;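 on all read-outs here: cells exposed to compound for 72 h before imaging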;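 on red/green cell ratio (normalised): normalised mesenchymal count divided by normalised epithelial count so high means epithelial killing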); conditions: PC-3E GFP / TEM4-18 mCherry co-culture, imaging cell counts, at 1 µM; for red/green cell ratio (normalised): actives lie on both sides, counts scaled to control wells, 1 = unselective
# [3] = P. berghei load reduction in hepatocytes – cell-based, HepG2, luciferase luminescence, HepG2 viability, primary screen (AID 624349; in the data active means parasite load remaining mostly below about 12%, no sharp cut-off; inactive means mostly above about 10%;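 further: 100% = mean of DMSO negative control wells on the same plate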); conditions: P. berghei liver stage in HepG2, luciferase luminescence, concentration not given here; parasite load remaining: stronger effect = lower value; viability: measured here: HepG2 viability without parasites
# [4] = signal quenchers or enhancers, Cy5 substrate/SSB – biochemical, NIH Clinical Collection, E. coli SSB, artefact control for HCV NS3 helicase inhibitor project (AID 743268; call rule not given here); conditions: Cy5-oligo bound E. coli SSB, fluorescence interference
# [5] = system: Hepatitis C virus NS3 helicase; experiment: blockers of NS3h binding to DNA – biochemical, fluorescence polarization, NIH Clinical Collection, primary screen (AID 743270; call rule not given here); conditions: NS3 helicase binding to Cy5-dT15 DNA, stronger effect = higher value, concentration not given here
# [6] = biological target: Single-stranded DNA-binding protein (Escherichia coli (strain K12)) (UniProt P0AGE0); experiment: SSB-ssDNA binding inhibitors – biochemical, fluorescence polarization, NIH Clinical Collection, counter-screen for HCV NS3 helicase inhibitor project (AID 743271; in the data active means inhibition above about 28%); conditions: E. coli SSB-DNA binding, stronger effect = higher value, concentration not given here
# [7] = compounds distorting NS3 helicase fluorescence signal – biochemical, NIH Clinical Collection, artefact control for HCV NS3 helicase inhibitor project (AID 743272; call rule not given here;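 further: HCV NS3 helicase with a Cy5 labelled single stranded DNA probe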); conditions: fluorescence interference counterscreen, HCV NS3 helicase assay; stronger effect = lower value
# [8] = modulation of C. elegans fzo-1 (AID 1259413; call rule not given here;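 further: fzo-1 mutant C. elegans worms in liquid wells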); conditions: C. elegans fzo-1 modulator screen, mean read-out; stronger effect = higher value
# [9] = viability loss with induced miR-34 in A549 – imaging, A549 dox-inducible miR-34, nuclei and caspase counts, primary screen (AID 1347080;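 active means compounds whose cell count with miR-34 switched on is under 0.7 times the count with it off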); conditions: A549 miR-34 inducible, Hoechst nuclei count, 48 h
# [10] = MELAS cybrid and Rieske KO viability enhancers – cell-based, MELAS cybrids, Rieske KO mouse fibroblasts, CellTiter-Glo, primary screen (AID 1508586;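 active means mean z-score across replicates of 1.96 or higher in either the MELAS or the Rieske mutant cell line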;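 further: z relative to plate mean and SD of compound and empty wells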); conditions: low glucose
# [11] = biological target: Mitogen-activated protein kinase 7 (Homo sapiens) (UniProt Q13164); experiment: Gal4-ERK5 driven luciferase induction – cell-based, HTS, primary screen (AID 1508626;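 active means luciferase signal above three times the same-plate solvent-only control wells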;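 further: luciferase driven by Gal4-ERK5 fusion binding five Gal4 sites before minimal TATA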); conditions: HeLa Gal4-ERK5 transactivation, 18 h, at 5 µM, stronger effect = higher value
# [12] = galactose survival enhancers in mitochondrial complex I cybrids – cell-based, galactose medium, ATP luminescence, primary screen (AID 1645843;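 active means z-score of at least 1.8 in each of two replicates, scored against plate mean and spread of sample wells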;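 further: positive z means more ATP and so rescue of galactose-driven cybrid death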); conditions: complex I mutant cybrid cells, 72 h, stronger effect = higher value
# F380Y = experiment: BK channel mutant inhibitors and activators – cell-based, U2OS BacMam, thallium flux, beta subunits, selectivity assay, profiling panel (AID 1259406); conditions: U2OS BacMam BK variants, at 30 µM;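 further: initial slope of Thallos dye fluorescence rise after thallium is added; log ratio against the mean of 0.3% DMSO vehicle wells on the same plate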
# F380Y/beta1 = experiment: as above; conditions: U2OS BacMam BK variants, at 30 µM
# F380Y/beta2Delta = experiment: as above; conditions: U2OS BacMam BK variants, at 30 µM
# [13] = biological target: Calcium-activated potassium channel subunit alpha-1 (Homo sapiens) + Leucine-rich repeat-containing protein 26 (Homo sapiens) (UniProt Q12791+Q2I0M4); experiment: as above; conditions: U2OS BacMam BK variants, F380Y/Slo1WT/gamma1, at 30 µM
# R275C = experiment: as above; conditions: U2OS BacMam BK variants, at 30 µM
# R275C/beta1 = experiment: as above; conditions: U2OS BacMam BK variants, at 30 µM
# R275C/beta2Delta = experiment: as above; conditions: U2OS BacMam BK variants, at 30 µM
# [14] = measured here: epithelial PC-3E GFP cell survival
# [15] = measured here: mesenchymal TEM4-18 mCherry cell survival
# [16] = stronger effect = lower value, cell number ratio, induced over uninduced
# [17] = measured here: relative caspase fold change +Dox/-Dox
# [18] = measured here: total cells with miR-34 induction, stronger effect = lower value
# [19] = measured here: total cells without miR-34 induction
# [20] = MELAS cybrid survival, CellTiter-Glo 48 h, stronger effect = higher value
# [21] = Rieske KO mouse fibroblast survival, CellTiter-Glo 72 h
# Mitogen-activated protein kinase 7 (Homo sapiens), sequence (Q13164 whole entry, looked up, the tested form may be a part): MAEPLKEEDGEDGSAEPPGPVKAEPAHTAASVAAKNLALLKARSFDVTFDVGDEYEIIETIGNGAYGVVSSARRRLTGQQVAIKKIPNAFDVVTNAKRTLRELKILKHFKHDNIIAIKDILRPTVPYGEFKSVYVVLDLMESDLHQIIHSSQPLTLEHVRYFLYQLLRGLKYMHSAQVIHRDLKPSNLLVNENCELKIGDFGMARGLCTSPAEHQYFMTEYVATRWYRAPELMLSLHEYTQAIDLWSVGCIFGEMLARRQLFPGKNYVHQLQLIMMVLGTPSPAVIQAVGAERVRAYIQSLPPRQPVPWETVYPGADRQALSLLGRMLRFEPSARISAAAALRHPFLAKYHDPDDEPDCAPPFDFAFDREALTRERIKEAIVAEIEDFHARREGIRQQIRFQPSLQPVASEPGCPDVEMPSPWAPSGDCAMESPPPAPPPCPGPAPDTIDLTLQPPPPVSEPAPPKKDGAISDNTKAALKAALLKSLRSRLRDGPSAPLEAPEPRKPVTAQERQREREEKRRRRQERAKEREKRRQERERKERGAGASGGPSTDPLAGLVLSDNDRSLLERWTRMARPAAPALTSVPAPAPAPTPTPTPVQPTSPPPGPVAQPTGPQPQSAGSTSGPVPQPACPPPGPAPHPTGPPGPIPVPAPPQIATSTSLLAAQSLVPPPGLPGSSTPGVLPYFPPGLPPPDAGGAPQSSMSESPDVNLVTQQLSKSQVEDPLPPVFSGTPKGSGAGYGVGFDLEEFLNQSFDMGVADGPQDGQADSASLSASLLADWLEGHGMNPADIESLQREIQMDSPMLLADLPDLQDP
# 6-phosphogluconate dehydrogenase, decarboxylating (Homo sapiens), sequence (P52209 whole entry, looked up): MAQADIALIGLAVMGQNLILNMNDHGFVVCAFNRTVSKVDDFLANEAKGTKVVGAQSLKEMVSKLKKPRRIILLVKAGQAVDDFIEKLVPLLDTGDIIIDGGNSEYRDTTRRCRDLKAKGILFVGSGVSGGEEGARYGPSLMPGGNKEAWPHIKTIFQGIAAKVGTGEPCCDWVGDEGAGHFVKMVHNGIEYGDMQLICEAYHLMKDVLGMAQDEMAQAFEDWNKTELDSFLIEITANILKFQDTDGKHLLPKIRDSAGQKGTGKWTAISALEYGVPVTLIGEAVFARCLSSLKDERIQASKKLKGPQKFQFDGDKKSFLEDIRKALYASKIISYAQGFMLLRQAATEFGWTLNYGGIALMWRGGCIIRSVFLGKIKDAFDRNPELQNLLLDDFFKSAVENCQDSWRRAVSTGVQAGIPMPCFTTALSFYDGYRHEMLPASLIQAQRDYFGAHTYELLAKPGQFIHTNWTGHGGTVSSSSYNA
# Calcium-activated potassium channel subunit alpha-1 (Homo sapiens) + Leucine-rich repeat-containing protein 26 (Homo sapiens), sequence (Q2I0M4 whole entry, looked up, one chain of several): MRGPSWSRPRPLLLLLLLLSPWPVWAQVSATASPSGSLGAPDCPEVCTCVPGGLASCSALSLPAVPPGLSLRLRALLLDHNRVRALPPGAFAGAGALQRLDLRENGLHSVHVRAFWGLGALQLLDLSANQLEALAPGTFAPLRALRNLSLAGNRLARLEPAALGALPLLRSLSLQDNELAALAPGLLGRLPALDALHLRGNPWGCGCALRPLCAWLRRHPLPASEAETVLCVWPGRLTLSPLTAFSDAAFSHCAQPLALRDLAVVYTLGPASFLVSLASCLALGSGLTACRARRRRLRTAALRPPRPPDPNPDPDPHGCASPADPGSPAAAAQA
compound,measurement,setting,value
O=c1ccc2ccc(O)cc2o1,inhibition,[1],5.77% (inactive)
same,red/green cell ratio (normalised),[2],0.88 (inactive)
same,normalised cell number,[2]; [14],1.05
same,normalised cell number,[2]; [15],0.93
CC1(C)S[C@@H]2[C@H](NC(=O)[C@H](N)c3ccc(O)cc3)C(=O)N2[C@H]1C(=O)O,parasite load remaining,[3],78% (inactive) and 120% (inactive) and 88.8% (inactive)
same,viability,[3],117% and 121% and 76%
same,fluorescence ratio,[4],1.01 (inactive)
same,inhibition,[5],-4.09% (inactive)
same,inhibition,[6],7.91% (inactive)
same,fluorescence ratio,[7],1 (inactive)
same,inhibition,[1],8.62% (inactive)
same,mean signal,[8],239 (inactive)
same,fold change,[9]; [16],0.943 (inactive) and 0.821 (inactive)
same,fold change,[9]; [17],1.29 and 1.62
same,cell count,[9]; [18],10300 and 8970
same,cell count,[9]; [19],10900
same,z-score,[10]; [20],0.664 (inactive)
same,z-score,[10]; [21],0.115
same,luciferase signal,[11],56 AU (inactive)
same,z-score,[12],0.84 (inactive)
same,log fold change Tl+ flux,F380Y,-0.0516 (inactive)
same,log fold change Tl+ flux,F380Y/beta1,0.0448 (inactive)
same,log fold change Tl+ flux,F380Y/beta2Delta,-0.0816 (active)
same,log fold change Tl+ flux,[13],0.0259 (inactive)
same,log fold change Tl+ flux,R275C,0.00882 (inactive)
same,log fold change Tl+ flux,R275C/beta1,0.0045 (inactive)
same,log fold change Tl+ flux,R275C/beta2Delta,-0.0233 (inactive)
COc1cc(OC)c2c(OC)c(-c3ccc4c(c3)OCO4)c(=O)oc2c1,inhibition,[1],-4.99% (inactive)
same,red/green cell ratio (normalised),[2],1.02 (inactive)
same,normalised cell number,[2]; [14],0.92
same,normalised cell number,[2]; [15],0.94
CC(=O)OCC(=O)[C@@]1(O)CC[C@H]2[C@@H]3CCC4=CC(=O)CC[C@]4(C)[C@H]3[C@@H](O)C[C@@]21C,parasite load remaining,[3],82.4% (inactive) and 26% (inactive)
same,viability,[3],130% and 68%
same,fluorescence ratio,[4],0.96 (inactive)
same,inhibition,[5],-0.45% (inactive)
same,inhibition,[6],1.81% (inactive)
same,fluorescence ratio,[7],0.96 (inactive)
same,inhibition,[1],8.37% (inactive)
same,fold change,[9]; [16],0.933 (inactive) and 0.77 (inactive)
same,fold change,[9]; [17],0.523 and 1.29
same,cell count,[9]; [18],7330 and 6560
same,cell count,[9]; [19],7860 and 8520
same,z-score,[10]; [20],0.499 (inactive) and 0.396 (inactive)
same,z-score,[10]; [21],0.874 and 1.08
same,luciferase signal,[11],36 AU (inactive)
same,z-score,[12],-0.03 (inactive) and 0.39 (inactive)
same,log fold change Tl+ flux,F380Y,-0.0118 (inactive)
same,log fold change Tl+ flux,F380Y/beta1,-0.0206 (inactive)
same,log fold change Tl+ flux,F380Y/beta2Delta,0.0163 (inactive)
same,log fold change Tl+ flux,[13],0.0135 (inactive)
same,log fold change Tl+ flux,R275C,-0.0512 (inactive)
same,log fold change Tl+ flux,R275C/beta1,-0.0363 (inactive)
same,log fold change Tl+ flux,R275C/beta2Delta,-0.0239 (inactive)
CCC(=O)OCC(=O)[C@@]1(OC(=O)CC)[C@@H](C)C[C@H]2[C@@H]3CCC4=CC(=O)C=C[C@]4(C)[C@@]3(Cl)[C@@H](O)C[C@@]21C,parasite load remaining,[3],87.4% (inactive) and 97.8% (inactive)
same,viability,[3],126% and 93.5%
same,fluorescence ratio,[4],1.01 (inactive)
same,inhibition,[5],0.45% (inactive)
same,inhibition,[6],2.57% (inactive)
same,fluorescence ratio,[7],0.96 (inactive)
same,inhibition,[1],-4.35% (inactive)
same,fold change,[9]; [16],0.914 (inactive) and 0.792 (inactive)
same,fold change,[9]; [17],1.6 and 1.23
same,cell count,[9]; [18],6840 and 6120
same,cell count,[9]; [19],7490 and 7730
same,z-score,[10]; [20],0.616 (inactive)
same,z-score,[10]; [21],1.23
same,luciferase signal,[11],188 AU (inactive)
same,z-score,[12],-1.24 (inactive)
same,log fold change Tl+ flux,F380Y,-0.163 (active)
same,log fold change Tl+ flux,F380Y/beta1,-0.203 (active)
same,log fold change Tl+ flux,F380Y/beta2Delta,-0.0617 (inactive)
same,log fold change Tl+ flux,[13],0.021 (inactive)
same,log fold change Tl+ flux,R275C,-0.105 (active)
same,log fold change Tl+ flux,R275C/beta1,0.0418 (inactive)
same,log fold change Tl+ flux,R275C/beta2Delta,0.0132 (inactive)
COc1cc2c(cc1OC)C1C(=O)c3c(cc4c(c3O)C=CC(C)(C)O4)OC1CO2 (centres undefined),inhibition,[1],7.64% (inactive)
same,red/green cell ratio (normalised),[2],0.76 (inactive)
same,normalised cell number,[2]; [14],1.04
same,normalised cell number,[2]; [15],0.79
CNCCC=C1c2ccccc2CCc2ccccc21,fluorescence ratio,[4],1.02 (inactive)
same,inhibition,[5],-5.91% (inactive)
same,inhibition,[6],-4.29% (inactive)
same,fluorescence ratio,[7],0.99 (inactive)
same,inhibition,[1],-10.4% (inactive)
same,mean signal,[8],233 (inactive)
same,red/green cell ratio (normalised),[2],1.12 (inactive)
same,normalised cell number,[2]; [14],1.12
same,normalised cell number,[2]; [15],1.26
same,z-score,[10]; [20],-0.337 (inactive)
same,z-score,[10]; [21],-0.307
same,luciferase signal,[11],120 AU (inactive)
same,z-score,[12],-1.28 (inactive) and -1.35 (inactive)
same,log fold change Tl+ flux,F380Y,0.169 (active)
same,log fold change Tl+ flux,F380Y/beta1,0.0784 (inactive)
same,log fold change Tl+ flux,F380Y/beta2Delta,0.217 (active)
same,log fold change Tl+ flux,[13],0.00764 (inactive)
same,log fold change Tl+ flux,R275C,0.0226 (inactive)
same,log fold change Tl+ flux,R275C/beta1,0.165 (active)
same,log fold change Tl+ flux,R275C/beta2Delta,0.126 (active)
CC(=O)OCC(=O)[C@@]1(O)CC[C@H]2[C@@H]3C[C@H](C)C4=CC(=O)C=C[C@]4(C)[C@H]3[C@@H](O)C[C@@]21C,parasite load remaining,[3],68.8% (inactive)
same,viability,[3],94.7%
same,fluorescence ratio,[4],0.98 (inactive)
same,inhibition,[5],-2.27% (inactive)
same,inhibition,[6],0.29% (inactive)
same,fluorescence ratio,[7],0.99 (inactive)
same,inhibition,[1],6.5% (inactive)
same,mean signal,[8],251 (inactive)
same,fold change,[9]; [16],0.982 (inactive)
same,fold change,[9]; [17],1.01
same,cell count,[9]; [18],8310
same,cell count,[9]; [19],8460
same,luciferase signal,[11],112 AU (inactive)
same,z-score,[12],-0.46 (inactive)
same,log fold change Tl+ flux,F380Y,0.0243 (inactive)
same,log fold change Tl+ flux,F380Y/beta1,0.0602 (inactive)
same,log fold change Tl+ flux,F380Y/beta2Delta,0.0726 (inactive)
same,log fold change Tl+ flux,[13],0.0089 (inactive)
same,log fold change Tl+ flux,R275C,0.0193 (inactive)
same,log fold change Tl+ flux,R275C/beta1,0.0544 (inactive)
same,log fold change Tl+ flux,R275C/beta2Delta,0.0284 (inactive)
O=C(O)c1cc(=O)c(O)c2c(O)c(O)ccc2c1,inhibition,[1],31% (active)
same,red/green cell ratio (normalised),[2],0.86 (inactive)
same,normalised cell number,[2]; [14],1.29
same,normalised cell number,[2]; [15],1.11
